In PubChem BioAssay (EPA / NIEHS):
Inconclusive results are not listed. The source made the active and inactive calls. The calls were made as follows, unless noted: active = hit-call score of the fitted dose curve at least 0.9, where 1 is the maximum; inconclusive = response in the unintended direction; inactive = score below 0.9.

What was measured:
[1] = ATG_TCF_b_cat_CIS: Attagene CIS-FACTORIAL HepG2 Assay for human T-Cell-Factor with beta-catenin (TCF/b-cat) (AID 2282965; active = hit-call score of the fitted dose curve at least 0.9, where 1 is the maximum; inactive = score below 0.9); settings: HepG2 TCF/beta-catenin cis-reporter transcription, actives raise or lower the signal
Procedure, shortened: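 HepG2 cells transiently transfected with cis-promoter-driven multiplexed reporter units; reporter mRNA measured 24 h after dosing by RT-PCR, FAM labelling, HpaI digestion and capillary electrophoresis. Bidirectional fitting relative to DMSO baseline.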

[2] = ATG_TAL_CIS: Attagene CIS-FACTORIAL HepG2 Assay for human TAL Basal Promoter (AID 2282966; active = hit-call score of the fitted dose curve at least 0.9, where 1 is the maximum; inactive = score below 0.9;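 also: background control endpoint measuring basal TAL promoter reporter mRNA not a specific factor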); settings: HepG2 Attagene cis-factorial TAL promoter reporter; actives raise or lower the signal
Procedure, shortened: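 In this cell-based multiplex, HepG2 liver cells bearing cis-promoter reporter constructs are dosed for 24 hours. Total RNA is reverse-transcribed and amplified, labelled fragments are sized by capillary electrophoresis, and signal changes are fitted bidirectionally versus DMSO.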

[3] = ATG_TGFb_CIS: Attagene CIS-FACTORIAL HepG2 Assay for human Transforming Growth Factor (TGF) (AID 2282967; active = hit-call score of the fitted dose curve at least 0.9, where 1 is the maximum; inactive = score below 0.9); settings: HepG2 Attagene CIS TGFb reporter, mRNA transcription; actives raise or lower the signal
Procedure, shortened: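 Liver HepG2 line, cis-factorial reporter panel, 24 h dosing. Quantitation: RT-PCR products labeled with 6-FAM, cut with HpaI, resolved by capillary electrophoresis; DMSO-referenced bidirectional analysis.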

[4] = ATG_VDRE_CIS: Attagene CIS-FACTORIAL HepG2 Assay for human Vitamin D Receptor Element (VDRE) (AID 2282968; active = hit-call score of the fitted dose curve at least 0.9, where 1 is the maximum; inactive = score below 0.9); settings: HepG2 VDRE cis-reporter transcription, actives raise or lower the signal
Procedure, shortened: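 Transiently transfected HepG2 cells carrying cis-regulated reporter transcription units were exposed for 24 h. Reporter mRNA was measured by RT-PCR with fluorescent labelling and capillary electrophoresis, and fitted in both directions against DMSO.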

[5] = target: Nuclear receptor subfamily 1 group I member 3 (Homo sapiens) (UniProt Q14994); assay: ATG_CAR_TRANS: Attagene TRANS-FACTORIAL HepG2 Assay for human Constitutive Androstane Receptor (CAR) (AID 2282969); settings: HepG2 Attagene TRANS-FACTORIAL CAR reporter;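 also: activators raise reporter mRNA above DMSO so AC50 marks induction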
Procedure, shortened: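 HepG2 cells transiently transfected with GAL4-UAS reporter units; TRANS format reads activity of exogenous chimeric NR-Gal4 protein. After 24 h dosing, reporter mRNA quantified by RT-PCR, 6-FAM labelling and capillary electrophoresis; gain of signal fitted against DMSO.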

[6] = target: Estrogen receptor (Homo sapiens) (UniProt P03372); assay: ATG_ERa_TRANS: Attagene TRANS-FACTORIAL HepG2 Assay for human Estrogen Receptor alpha (ERa) (AID 2282970); settings: HepG2 Attagene TRANS ERa GAL4 reporter, mRNA
Procedure, shortened: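 After 24 h of compound treatment, RNA from HepG2 cells bearing transfected GAL4-UAS reporter constructs is converted to cDNA, amplified and fluorescently labelled. Capillary electrophoresis resolves the ERa-linked reporter; DMSO serves as negative control.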

[7] = target: X-box-binding protein 1 (Homo sapiens) (UniProt P17861); assay: ATG_Xbp1_CIS: Attagene CIS-FACTORIAL HepG2 Assay for human X-box Binding Protein 1 (XBP1) (AID 2282972; active = hit-call score of the fitted dose curve at least 0.9, where 1 is the maximum; inactive = score below 0.9); settings: HepG2 XBP1 cis-element reporter, Attagene multiplex; actives raise or lower the signal
Procedure, shortened: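 HepG2 cells transiently transfected with multiple cis-element reporter units report endogenous TF activity; 24 h exposure, then reporter mRNA measured by RT-PCR, 6-FAM labelling, HpaI digestion and capillary electrophoresis. Bidirectional fitting versus DMSO.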

[8] = ATG_M_19_TRANS: Attagene TRANS-FACTORIAL HepG2 Assay for M19 Transcription Factor (Internal Marker) (AID 2282974); settings: HepG2 Attagene TRANS-FACTORIAL M19 internal marker reporter
Procedure, shortened: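 Reporter mRNA induction was measured in transfected HepG2 cells 24 h after dosing. Endpoint fitted upward relative to DMSO and serves as a background control within the multiplexed TRANS panel.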

[9] = ATG_GAL4_TRANS: Attagene TRANS-FACTORIAL HepG2 Assay for GAL4 (Internal Marker) (AID 2282976); settings: HepG2 Attagene TRANS GAL4 internal marker reporter
Procedure, shortened: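 RT-PCR/capillary electrophoresis readout of reporter mRNA. HepG2, transient MRTU transfection (GAL4-UAS reporters), 24 h compound exposure. Background-control endpoint, positive direction vs DMSO baseline.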

[10] = target: Bile acid receptor (Homo sapiens) (UniProt Q96RI1); assay: ATG_FXR_TRANS: Attagene TRANS-FACTORIAL HepG2 Assay for Farnesoid X Receptor (FXR) (AID 2282979); settings: HepG2 Attagene TRANS FXR-GAL4 reporter transcription;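 also: hits raise reporter mRNA above DMSO so AC50 marks FXR activation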
Procedure, shortened: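 Read-out: fluorescent reporter transcripts quantified by capillary electrophoresis after RT-PCR of total RNA. Source cells were HepG2 transiently carrying chimeric NR-GAL4 plus GAL4-UAS reporter units, dosed 24 h. Activity fitted upward relative to DMSO baseline.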

[11] = target: Oxysterols receptor LXR-beta (Homo sapiens) (UniProt P55055); assay: ATG_LXRb_TRANS: Attagene TRANS-FACTORIAL HepG2 Assay for human Liver X Receptor beta (LXRb) (AID 2282981); settings: HepG2 Attagene TRANS GAL4-LXRb reporter, mRNA
Procedure, shortened: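 HepG2 cells transiently transfected with GAL4-UAS reporter units for chimeric NR-Gal4 proteins, dosed for 24 h. Reporter transcripts measured by RT-PCR and capillary electrophoresis; gain-of-signal fitting relative to DMSO.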

[12] = target: Hepatocyte nuclear factor 4-alpha (Homo sapiens) (UniProt P41235); assay: ATG_HNF4a_TRANS: Attagene TRANS-FACTORIAL HepG2 Assay for human Hepatocyte Nuclear Factor 4 alpha (HNF4a) (AID 2282982); settings: HepG2 HNF4a transactivation reporter, mRNA readout
Procedure, shortened: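 HepG2 cells transiently transfected with HNF4a-Gal4 chimera and GAL4-UAS reporter units, dosed for 24 h. Reporter mRNA measured by RT-PCR, fluorescent primer extension and capillary electrophoresis; gain-of-signal fitted relative to DMSO.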

[13] = ATG_M_06_TRANS: Attagene TRANS-FACTORIAL HepG2 Assay for M06 Transcription Factor (Internal Marker) (AID 2282983); settings: HepG2 Attagene TRANS M06 internal marker reporter
Procedure, shortened: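 After a 24 h chemical treatment of transfected HepG2, RNA underwent DNase I treatment, reverse transcription and reporter-specific PCR; labelled, HpaI-digested products were sized by capillary electrophoresis. Signal increase relative to DMSO defined activity.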

[14] = ATG_M_32_TRANS: Attagene TRANS-FACTORIAL HepG2 Assay for M32 Transcription Factor (Internal Marker) (AID 2282984); settings: HepG2 Attagene TRANS M32 internal marker reporter;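 also: transcript level of a background control reporter unit measured by RT-PCR and capillary electrophoresis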
Procedure, shortened: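 HepG2 cells transiently transfected with GAL4-UAS reporter units, dosed for 24 hours. Reporter mRNA quantified by RT-PCR, 6-FAM labelling, HpaI digestion and capillary electrophoresis; internal-marker signal fitted upward relative to DMSO.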

[15] = target: Nuclear receptor subfamily 4 group A member 2 (Homo sapiens) (UniProt P43354); assay: ATG_NURR1_TRANS: Attagene TRANS-FACTORIAL HepG2 Assay for human Nuclear Receptor Related Protein 1 (NURR1) (AID 2282985); settings: HepG2 Attagene TRANS reporter, mRNA readout
Procedure, shortened: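 HepG2 cells transiently transfected with NURR1-Gal4 chimera and GAL4-UAS reporter units; after 24 hr compound exposure, reporter mRNA quantified by RT-PCR and capillary electrophoresis; gain of signal fitted against DMSO.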

[16] = target: Transcriptional activator Myb (Homo sapiens) (UniProt P10242); assay: ATG_Myb_CIS: Attagene CIS-FACTORIAL HepG2 Assay for human Myeloblastosis (Myb) Proto-Oncogene Transcription Factor (AID 2282986; active = hit-call score of the fitted dose curve at least 0.9, where 1 is the maximum; inactive = score below 0.9); settings: HepG2 Attagene CIS-FACTORIAL Myb reporter transcription; actives raise or lower the signal
Procedure, shortened: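 Transiently transfected HepG2 cells, treated 24 h. Reporter mRNA quantified by RT-PCR/capillary electrophoresis; bidirectional fit relative to DMSO.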

[17] = target: Steroid hormone receptor ERR1 (Homo sapiens) (UniProt P11474); assay: ATG_ERRa_TRANS: Attagene TRANS-FACTORIAL HepG2 Assay for human Estrogen-Related Receptor alpha (ERRa) (AID 2282971); settings: HepG2 Attagene TRANS reporter, ERRa transactivation
Procedure, shortened: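 Transfected HepG2, 24 h dosing, ERRa-Gal4 chimera driving GAL4-UAS reporter. Readout: reporter mRNA via RT-PCR plus capillary electrophoresis (fluorescence). Positive direction vs DMSO control.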

[18] = target: Glucocorticoid receptor (Homo sapiens) (UniProt P04150); assay: ATG_GR_TRANS: Attagene TRANS-FACTORIAL HepG2 Assay for human Glucocorticoid Receptor (GR) (AID 2282978); settings: HepG2 Attagene TRANS GR reporter, mRNA transcription;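 also: activators score as hits since higher reporter transcript over DMSO is fitted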
Procedure, shortened: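 Reporter transcript levels, detected by fluorescence after RT-PCR and capillary electrophoresis, served as the endpoint. HepG2 cells bearing transfected GAL4-UAS reporters responsive to NR-GAL4 chimeras were incubated with compound 24 h; DMSO defined baseline.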

[19] = target: Oxysterols receptor LXR-alpha (Homo sapiens) (UniProt Q13133); assay: ATG_LXRa_TRANS: Attagene TRANS-FACTORIAL HepG2 Assay for human Liver X Receptor alpha (LXRa) (AID 2282980); settings: HepG2 Attagene TRANS reporter, LXRa transactivation
Procedure, shortened: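 Read-out: reporter transcript levels by RT-PCR plus capillary electrophoresis, fluorescence intensity. Transiently transfected HepG2, exogenous NR-GAL4 chimera, GAL4-UAS reporters; 24 h compound exposure. Activity = increase over DMSO negative control.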

[20] = target: Estrogen-related receptor gamma (Homo sapiens) (UniProt P62508); assay: ATG_ERRg_TRANS: Attagene TRANS-FACTORIAL HepG2 Assay for human Estrogen-Related Receptor gamma (ERRg) (AID 2282977); settings: HepG2 Attagene TRANS reporter, ERRg transactivation;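 also: hits increase reporter signal over DMSO so potencies reflect activators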
Procedure, shortened: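 Transfect HepG2 with multiple GAL4-UAS reporter transcription units; dose chemicals 24 h; isolate RNA, reverse-transcribe with oligo(dT), PCR-amplify, label with 6-FAM, digest with HpaI; size fragments by capillary electrophoresis. DMSO serves as negative control.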

Sequence of Oxysterols receptor LXR-alpha (Homo sapiens) (Q13133 whole entry, looked up, the tested form may be a part): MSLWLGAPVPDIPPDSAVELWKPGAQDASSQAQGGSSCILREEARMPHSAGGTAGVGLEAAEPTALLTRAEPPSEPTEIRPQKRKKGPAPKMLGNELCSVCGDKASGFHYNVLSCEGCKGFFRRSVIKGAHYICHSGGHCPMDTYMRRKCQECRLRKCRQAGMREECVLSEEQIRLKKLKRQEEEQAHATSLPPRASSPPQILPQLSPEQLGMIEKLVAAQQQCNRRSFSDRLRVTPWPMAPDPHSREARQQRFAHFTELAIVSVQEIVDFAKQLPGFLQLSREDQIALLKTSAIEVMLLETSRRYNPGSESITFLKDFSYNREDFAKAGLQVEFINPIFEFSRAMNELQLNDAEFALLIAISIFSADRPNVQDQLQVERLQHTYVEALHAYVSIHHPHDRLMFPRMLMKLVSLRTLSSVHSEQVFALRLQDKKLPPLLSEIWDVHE
Sequence of Nuclear receptor subfamily 1 group I member 3 (Homo sapiens) (Q14994 whole entry, looked up, the tested form may be a part): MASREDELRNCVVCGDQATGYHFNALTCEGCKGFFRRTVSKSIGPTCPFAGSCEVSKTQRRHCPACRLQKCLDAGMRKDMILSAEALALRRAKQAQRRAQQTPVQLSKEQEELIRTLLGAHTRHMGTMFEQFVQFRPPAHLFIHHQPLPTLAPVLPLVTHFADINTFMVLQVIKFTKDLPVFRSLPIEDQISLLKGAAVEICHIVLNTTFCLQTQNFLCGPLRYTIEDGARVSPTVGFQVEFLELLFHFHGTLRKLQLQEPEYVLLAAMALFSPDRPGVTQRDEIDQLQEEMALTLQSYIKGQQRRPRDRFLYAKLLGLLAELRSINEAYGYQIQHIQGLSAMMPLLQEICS
Sequence of Nuclear receptor subfamily 4 group A member 2 (Homo sapiens) (P43354 whole entry, looked up, the tested form may be a part): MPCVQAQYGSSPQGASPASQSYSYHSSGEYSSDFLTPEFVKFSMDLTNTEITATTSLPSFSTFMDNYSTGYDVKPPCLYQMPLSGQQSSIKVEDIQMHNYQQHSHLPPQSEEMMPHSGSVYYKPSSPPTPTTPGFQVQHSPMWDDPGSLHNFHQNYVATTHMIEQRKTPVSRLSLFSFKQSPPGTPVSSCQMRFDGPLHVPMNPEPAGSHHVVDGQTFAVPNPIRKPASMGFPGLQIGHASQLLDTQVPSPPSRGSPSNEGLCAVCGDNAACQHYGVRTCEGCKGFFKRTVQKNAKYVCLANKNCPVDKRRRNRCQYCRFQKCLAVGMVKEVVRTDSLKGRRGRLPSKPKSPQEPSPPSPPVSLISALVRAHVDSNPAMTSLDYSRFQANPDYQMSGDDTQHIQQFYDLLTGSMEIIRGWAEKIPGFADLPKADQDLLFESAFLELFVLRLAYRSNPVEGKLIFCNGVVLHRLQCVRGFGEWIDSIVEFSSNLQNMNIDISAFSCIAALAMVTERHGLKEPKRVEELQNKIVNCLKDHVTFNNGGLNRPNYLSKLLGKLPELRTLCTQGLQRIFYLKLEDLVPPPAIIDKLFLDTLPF
Sequence of X-box-binding protein 1 (Homo sapiens) (P17861 whole entry, looked up): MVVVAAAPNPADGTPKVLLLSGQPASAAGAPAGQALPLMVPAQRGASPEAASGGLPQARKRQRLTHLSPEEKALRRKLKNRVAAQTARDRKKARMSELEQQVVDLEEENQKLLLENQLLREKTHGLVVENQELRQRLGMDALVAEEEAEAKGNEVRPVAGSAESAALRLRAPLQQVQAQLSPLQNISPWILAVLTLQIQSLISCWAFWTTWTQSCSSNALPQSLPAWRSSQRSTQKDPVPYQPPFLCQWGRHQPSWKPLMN
Sequence of Transcriptional activator Myb (Homo sapiens) (P10242 whole entry, looked up): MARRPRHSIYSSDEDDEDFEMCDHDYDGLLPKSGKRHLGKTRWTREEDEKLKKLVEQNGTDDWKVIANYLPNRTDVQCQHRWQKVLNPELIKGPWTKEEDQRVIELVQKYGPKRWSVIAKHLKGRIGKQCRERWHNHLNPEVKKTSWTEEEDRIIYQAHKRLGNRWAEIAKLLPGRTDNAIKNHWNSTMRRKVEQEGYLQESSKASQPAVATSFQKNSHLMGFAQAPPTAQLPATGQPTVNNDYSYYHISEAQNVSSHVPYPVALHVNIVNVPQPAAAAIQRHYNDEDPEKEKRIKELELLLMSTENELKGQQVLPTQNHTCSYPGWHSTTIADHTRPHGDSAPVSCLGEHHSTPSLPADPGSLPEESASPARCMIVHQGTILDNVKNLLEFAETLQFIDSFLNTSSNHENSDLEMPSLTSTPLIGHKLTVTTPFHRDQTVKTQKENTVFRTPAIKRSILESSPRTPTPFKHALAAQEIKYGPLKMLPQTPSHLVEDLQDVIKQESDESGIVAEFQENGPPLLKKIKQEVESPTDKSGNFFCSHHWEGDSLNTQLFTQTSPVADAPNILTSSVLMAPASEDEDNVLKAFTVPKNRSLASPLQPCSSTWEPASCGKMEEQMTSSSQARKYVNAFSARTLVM
Sequence of Glucocorticoid receptor (Homo sapiens) (P04150 whole entry, looked up, the tested form may be a part): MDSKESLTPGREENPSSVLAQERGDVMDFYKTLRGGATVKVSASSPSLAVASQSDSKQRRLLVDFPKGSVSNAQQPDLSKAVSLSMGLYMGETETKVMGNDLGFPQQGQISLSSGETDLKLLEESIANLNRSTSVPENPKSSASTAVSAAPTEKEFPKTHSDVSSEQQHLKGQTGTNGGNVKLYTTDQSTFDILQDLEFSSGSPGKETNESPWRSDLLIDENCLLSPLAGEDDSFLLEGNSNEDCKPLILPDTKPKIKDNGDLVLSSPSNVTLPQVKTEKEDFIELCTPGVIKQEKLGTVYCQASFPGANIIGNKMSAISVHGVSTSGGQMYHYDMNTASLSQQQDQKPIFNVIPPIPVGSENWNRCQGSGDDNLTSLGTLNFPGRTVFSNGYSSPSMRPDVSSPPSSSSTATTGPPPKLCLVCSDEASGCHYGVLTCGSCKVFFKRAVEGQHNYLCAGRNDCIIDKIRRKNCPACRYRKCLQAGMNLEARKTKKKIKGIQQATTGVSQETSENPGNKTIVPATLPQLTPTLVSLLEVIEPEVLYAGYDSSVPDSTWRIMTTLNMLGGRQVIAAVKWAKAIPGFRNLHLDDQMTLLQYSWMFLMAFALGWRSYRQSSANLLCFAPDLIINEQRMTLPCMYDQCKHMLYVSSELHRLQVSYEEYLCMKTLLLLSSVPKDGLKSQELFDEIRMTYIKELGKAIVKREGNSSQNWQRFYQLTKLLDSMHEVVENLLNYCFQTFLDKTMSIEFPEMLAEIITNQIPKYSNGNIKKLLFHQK
Sequence of Hepatocyte nuclear factor 4-alpha (Homo sapiens) (P41235 whole entry, looked up, the tested form may be a part): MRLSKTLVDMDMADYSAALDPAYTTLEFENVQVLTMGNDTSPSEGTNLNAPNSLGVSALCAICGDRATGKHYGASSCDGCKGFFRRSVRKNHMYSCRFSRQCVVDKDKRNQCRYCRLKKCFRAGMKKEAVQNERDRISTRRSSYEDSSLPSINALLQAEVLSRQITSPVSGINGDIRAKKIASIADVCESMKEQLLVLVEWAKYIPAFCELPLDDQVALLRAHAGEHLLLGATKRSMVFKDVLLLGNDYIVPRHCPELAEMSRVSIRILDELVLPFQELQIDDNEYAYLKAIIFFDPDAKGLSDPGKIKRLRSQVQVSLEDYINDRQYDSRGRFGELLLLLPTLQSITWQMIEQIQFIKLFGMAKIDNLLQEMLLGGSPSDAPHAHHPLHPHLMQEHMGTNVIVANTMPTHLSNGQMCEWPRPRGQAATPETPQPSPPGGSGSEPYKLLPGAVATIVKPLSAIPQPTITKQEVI
Sequence of Bile acid receptor (Homo sapiens) (Q96RI1 whole entry, looked up, the tested form may be a part): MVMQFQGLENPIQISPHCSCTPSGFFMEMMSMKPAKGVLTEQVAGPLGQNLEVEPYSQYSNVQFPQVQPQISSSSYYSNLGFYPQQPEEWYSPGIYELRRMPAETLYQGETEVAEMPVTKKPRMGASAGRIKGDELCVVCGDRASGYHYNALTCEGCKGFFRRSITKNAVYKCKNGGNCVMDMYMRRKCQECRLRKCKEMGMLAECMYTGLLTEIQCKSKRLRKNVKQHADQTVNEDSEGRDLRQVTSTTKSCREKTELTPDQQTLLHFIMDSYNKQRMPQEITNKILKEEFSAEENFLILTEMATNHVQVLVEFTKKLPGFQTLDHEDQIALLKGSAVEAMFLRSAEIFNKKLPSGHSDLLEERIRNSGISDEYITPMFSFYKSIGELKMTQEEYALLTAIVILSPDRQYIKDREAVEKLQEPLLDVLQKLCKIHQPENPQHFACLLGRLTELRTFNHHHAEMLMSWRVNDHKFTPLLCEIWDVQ
Sequence of Oxysterols receptor LXR-beta (Homo sapiens) (P55055 whole entry, looked up, the tested form may be a part): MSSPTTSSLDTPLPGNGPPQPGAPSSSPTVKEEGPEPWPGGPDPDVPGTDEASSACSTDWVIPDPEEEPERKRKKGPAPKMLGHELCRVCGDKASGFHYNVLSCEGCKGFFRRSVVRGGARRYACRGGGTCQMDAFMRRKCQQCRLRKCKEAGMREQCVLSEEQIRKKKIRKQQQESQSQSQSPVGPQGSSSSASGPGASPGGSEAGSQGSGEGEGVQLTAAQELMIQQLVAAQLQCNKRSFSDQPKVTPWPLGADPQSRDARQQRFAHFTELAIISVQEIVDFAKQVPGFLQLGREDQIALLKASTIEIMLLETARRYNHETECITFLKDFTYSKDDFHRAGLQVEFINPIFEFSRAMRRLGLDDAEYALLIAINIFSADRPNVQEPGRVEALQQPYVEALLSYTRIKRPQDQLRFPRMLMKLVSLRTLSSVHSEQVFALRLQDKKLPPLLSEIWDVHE
Sequence of Steroid hormone receptor ERR1 (Homo sapiens) (P11474 whole entry, looked up, the tested form may be a part): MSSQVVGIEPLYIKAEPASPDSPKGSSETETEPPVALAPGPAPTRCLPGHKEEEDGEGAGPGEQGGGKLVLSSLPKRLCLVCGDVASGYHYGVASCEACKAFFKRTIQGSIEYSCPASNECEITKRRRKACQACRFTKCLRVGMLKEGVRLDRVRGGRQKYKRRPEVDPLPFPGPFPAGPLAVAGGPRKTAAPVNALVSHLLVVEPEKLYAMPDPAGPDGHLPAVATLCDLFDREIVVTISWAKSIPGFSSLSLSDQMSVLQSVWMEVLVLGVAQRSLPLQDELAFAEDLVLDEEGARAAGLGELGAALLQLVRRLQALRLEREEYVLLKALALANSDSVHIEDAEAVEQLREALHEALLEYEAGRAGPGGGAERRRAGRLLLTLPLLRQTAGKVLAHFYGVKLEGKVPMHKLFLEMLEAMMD

## CCCCC(=O)O
[1]
  outcome: inactive
[2]
  outcome: inactive
[3]
  outcome: inactive
[4]
  outcome: inactive
[5]
  outcome: inactive
[6]
  outcome: inactive
[7]
  outcome: inactive
[8]
  outcome: inactive
[9]
  outcome: inactive
[10]
  outcome: inactive
[11]
  outcome: inactive
[12]
  outcome: inactive
[13]
  outcome: inactive
[14]
  outcome: inactive
[15]
  outcome: inactive
[16]
  outcome: inactive

## CCCCCCOc1ccc(N)cc1
[1]
  outcome: inactive
[2]
  outcome: inactive
[3]
  outcome: inactive
[4]
  outcome: inactive
[5]
  outcome: inactive
[6]
  outcome: inactive
[17]
  outcome: inactive
[10]
  outcome: inactive
[13]
  outcome: inactive
[14]
  outcome: inactive

## CCOC(=O)[C@H](O)[C@@H](O)C(=O)OCC
[1]
  outcome: inactive
[2]
  outcome: inactive
[3]
  outcome: inactive
[4]
  outcome: inactive
[5]
  outcome: inactive
[6]
  outcome: inactive
[7]
  outcome: inactive
[8]
  outcome: inactive
[9]
  outcome: inactive
[18]
  outcome: inactive
[19]
  outcome: inactive
[11]
  outcome: inactive
[12]
  outcome: inactive
[14]
  outcome: inactive
[15]
  outcome: inactive
[16]
  outcome: inactive

## N#Cc1ccc(C2CCCc3cncn32)cc1 (stereo unspecified)
[1]
  outcome: inactive
[2]
  outcome: inactive
[3]
  outcome: inactive
[4]
  outcome: inactive
[5]
  outcome: inactive
[6]
  AC50: 25.8 µM (active)
[7]
  outcome: inactive
[8]
  outcome: inactive
[9]
  outcome: inactive
[19]
  outcome: inactive
[12]
  outcome: inactive
[13]
  outcome: inactive
[16]
  outcome: inactive

## Cc1c(O)cccc1O
[1]
  outcome: inactive
[2]
  outcome: inactive
[3]
  outcome: inactive
[4]
  outcome: inactive
[5]
  outcome: inactive
[6]
  AC50: 46.1 µM (active)
[7]
  outcome: inactive
[9]
  outcome: inactive
[20]
  outcome: inactive
[10]
  outcome: inactive
[11]
  outcome: inactive
[12]
  outcome: inactive
[15]
  outcome: inactive

## CCc1cccc(C)c1N(C(=O)CS(=O)(=O)O)C(C)COC (stereo unspecified)
[1]
  outcome: inactive
[2]
  outcome: inactive
[3]
  outcome: inactive
[4]
  outcome: inactive
[5]
  outcome: inactive
[6]
  AC50: 56.2 µM (active)
[7]
  outcome: inactive
[9]
  outcome: inactive
[18]
  outcome: inactive
[10]
  outcome: inactive
[19]
  outcome: inactive
[12]
  outcome: inactive
[13]
  outcome: inactive
[15]
  outcome: inactive
[16]
  outcome: inactive

## COC(Cc1ccccc1)OC
[1]
  outcome: inactive
[2]
  outcome: inactive
[3]
  outcome: inactive
[4]
  outcome: inactive
[5]
  outcome: inactive
[6]
  outcome: inactive
[7]
  outcome: inactive
[8]
  outcome: inactive
[19]
  outcome: inactive
[11]
  outcome: inactive
[12]
  outcome: inactive
[13]
  outcome: inactive
[14]
  outcome: inactive
[15]
  outcome: inactive
[16]
  outcome: inactive

## CCCCCCCOC(=O)c1ccc(O)cc1
[1]
  outcome: inactive
[2]
  outcome: inactive
[3]
  outcome: inactive
[4]
  outcome: inactive
[5]
  outcome: inactive
[6]
  AC50: 8.4 µM (active)
[7]
  AC50: 45.1 µM (active)
[9]
  outcome: inactive
[18]
  outcome: inactive
[10]
  outcome: inactive
[11]
  outcome: inactive
[12]
  outcome: inactive
[13]
  outcome: inactive
[14]
  outcome: inactive
[15]
  outcome: inactive
[16]
  outcome: inactive

## CC1(C)[C@@H]2CC[C@@]1(C)C(=O)C2
[1]
  outcome: inactive
[2]
  outcome: inactive
[3]
  outcome: inactive
[4]
  outcome: inactive
[5]
  outcome: inactive
[6]
  outcome: inactive
[17]
  outcome: inactive
[7]
  outcome: inactive
[8]
  outcome: inactive
[20]
  outcome: inactive

## Cc1c(Cl)cccc1Cl
[1]
  outcome: inactive
[2]
  outcome: inactive
[3]
  outcome: inactive
[4]
  outcome: inactive
[5]
  outcome: inactive
[6]
  outcome: inactive
[7]
  outcome: inactive
[8]
  outcome: inactive
[9]
  outcome: inactive
[18]
  outcome: inactive
[13]
  outcome: inactive
[16]
  outcome: inactive
